Results: PubChem BioAssay AID1159580 (chemical genetic matrix, 2015)
In all, about 5,500 compounds went through this assay and about 2,000 (36%) were called active. Another 18% or so got no clear call; they are omitted. No stated cut-off is given here; in the data, active means normalized growth mostly below about 0.91 (no sharp cut-off); inconclusive means no clear call, values can overlap the other calls; inactive means mostly above about 0.92. The list shows a part of the results.

Experiment: chemical genetic growth profiling, strain panel (AID 1159580);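 further: tested at 20 µM; growth read once vehicle control cultures reached saturation at 30 °C; 1 = growth at the plate median or of vehicle wells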
Settings: growth OD

Measured: normalized growth

COc1ccc2c(c1)CCC1C2CC[C@@]2(C)C1CC[C@@H]2O (some centres not stated)
active: S. cerevisiae deletion strains, locus YJR075W, strain HOC1, stronger effect = lower value 0.705 | S. cerevisiae deletion strains, locus YKL009W, strain mrt4, stronger effect = lower value 0.685 | S. cerevisiae deletion strains, locus YKL085W, strain MDH1 (second series), stronger effect = lower value 0.853 | S. cerevisiae deletion strains, locus YKL085W, strain MDH1, stronger effect = lower value 0.853 | S. cerevisiae deletion strains, locus YKL160W, strain elf1, stronger effect = lower value 0.829 | S. cerevisiae deletion strains, locus YKL190W, strain CNB1, stronger effect = lower value 0.843 | S. cerevisiae deletion strains, locus YKR001C, strain vps1, stronger effect = lower value 0.359 | S. cerevisiae deletion strains, locus YLL001W, strain dnm1, stronger effect = lower value 0.838 | S. cerevisiae deletion strains, locus YLL026W, stronger effect = lower value 0.902 | S. cerevisiae deletion strains, locus YLR027C, strain aat2, stronger effect = lower value 0.816 | S. cerevisiae deletion strains, locus YLR039C, strain RIC1, stronger effect = lower value 0.351 | S. cerevisiae deletion strains, locus YLR058C, strain SHM2, stronger effect = lower value 0.879 | S. cerevisiae deletion strains, locus YLR113W, strain HOG1, stronger effect = lower value 0.816 | S. cerevisiae deletion strains, locus YLR221C, strain rsa3, stronger effect = lower value 0.808 | S. cerevisiae deletion strains, locus YLR258W, strain gsy2, stronger effect = lower value 0.892 | S. cerevisiae deletion strains, locus YLR262C, strain YPT6 (second series), stronger effect = lower value 0.505 | S. cerevisiae deletion strains, locus YLR262C, strain YPT6, stronger effect = lower value 0.293 | S. cerevisiae deletion strains, locus YLR268W, strain sec22, stronger effect = lower value 0.818 | S. cerevisiae deletion strains, locus YLR320W, strain mms22, stronger effect = lower value 0.722 | S. cerevisiae deletion strains, locus YLR330W, strain CHS5, stronger effect = lower value 0.748 | S. cerevisiae deletion strains, locus YLR342W, strain FKS1 (second series), stronger effect = lower value 0.398 | S. cerevisiae deletion strains, locus YLR342W, strain FKS1, stronger effect = lower value 0.781 | S. cerevisiae deletion strains, locus YLR357W, strain rsc2, stronger effect = lower value 0.852 | S. cerevisiae deletion strains, locus YLR418C, strain cdc73, stronger effect = lower value 0.381 | S. cerevisiae deletion strains, locus YML032C, strain rad52, stronger effect = lower value 0.696 | S. cerevisiae deletion strains, locus YML120C, strain ndi1, stronger effect = lower value 0.896 | S. cerevisiae deletion strains, locus YMR058W, strain fet3, stronger effect = lower value 0.872 | S. cerevisiae deletion strains, locus YMR078C, strain ctf18, stronger effect = lower value 0.867 | S. cerevisiae deletion strains, locus YMR205C, strain PFK2, stronger effect = lower value 0.697 | S. cerevisiae deletion strains, locus YMR223W, strain ubp8, stronger effect = lower value 0.728 | S. cerevisiae deletion strains, locus YMR263W, strain SAP30, stronger effect = lower value 0.785 | S. cerevisiae deletion strains, locus YMR307W, strain GAS1, stronger effect = lower value 0.237 | S. cerevisiae deletion strains, locus YNL067W, strain RPL9B, stronger effect = lower value 0.791 | S. cerevisiae deletion strains, locus YNL071W, strain lat1, stronger effect = lower value 0.468 | S. cerevisiae deletion strains, locus YNL128W, strain TEP1, stronger effect = lower value 0.78 | S. cerevisiae deletion strains, locus YNL153C, strain GIM3, stronger effect = lower value 0.838 | S. cerevisiae deletion strains, locus YNL233W, strain BNI4, stronger effect = lower value 0.584 | S. cerevisiae deletion strains, locus YNL250W, strain rad50, stronger effect = lower value 0.85 | S. cerevisiae deletion strains, locus YNL271C, strain bni1, stronger effect = lower value 0.8 | S. cerevisiae deletion strains, locus YNL298W, strain CLA4, stronger effect = lower value 0.548 | S. cerevisiae deletion strains, locus YNL307C, strain MCK1, stronger effect = lower value 0.266 | S. cerevisiae deletion strains, locus YNL322C, strain KRE1, stronger effect = lower value 0.87 | S. cerevisiae deletion strains, locus YNR052C, strain pop2, stronger effect = lower value 0.738 | S. cerevisiae deletion strains, locus YOL006C, strain TOP1, stronger effect = lower value 0.477 | S. cerevisiae deletion strains, locus YOL147C, strain pex11, stronger effect = lower value 0.695 | S. cerevisiae deletion strains, locus YOR070C, strain gyp1, stronger effect = lower value 0.873 | S. cerevisiae deletion strains, locus YOR083W, strain WHI5, stronger effect = lower value 0.825 | S. cerevisiae deletion strains, locus YOR106W, strain vam3, stronger effect = lower value 0.738 | S. cerevisiae deletion strains, locus YOR136W, strain idh2, stronger effect = lower value 0.853 | S. cerevisiae deletion strains, locus YOR144C, strain elg1, stronger effect = lower value 0.898 | S. cerevisiae deletion strains, locus YOR184W, strain ser1, stronger effect = lower value 0.458 | S. cerevisiae deletion strains, locus YOR265W, strain rbl2, stronger effect = lower value 0.912 | S. cerevisiae deletion strains, locus YOR290C, strain snf2, stronger effect = lower value 0.761 | S. cerevisiae deletion strains, locus YOR316C, strain cot1, stronger effect = lower value 0.85 | S. cerevisiae deletion strains, locus YPL051W, strain arl3, stronger effect = lower value 0.83 | S. cerevisiae deletion strains, locus YPL055C, strain LGE1, stronger effect = lower value 0.53 | S. cerevisiae deletion strains, locus YPL078C, strain atp4, stronger effect = lower value 0.791 | S. cerevisiae deletion strains, locus YPL106C, strain sse1, stronger effect = lower value 0.837 | S. cerevisiae deletion strains, locus YPL240C, strain hsp82, stronger effect = lower value 0.892 | S. cerevisiae deletion strains, locus YPL241C, strain CIN2, stronger effect = lower value 0.893 | S. cerevisiae deletion strains, locus YPR119W, strain clb2, stronger effect = lower value 0.917 | S. cerevisiae deletion strains, locus YPR163C, strain tif3, stronger effect = lower value 0.657 | S. cerevisiae deletion strains, locus YPR167C, strain met16, stronger effect = lower value 0.85 | S. cerevisiae deletion strains, strain wtn01, stronger effect = lower value 0.731 | S. cerevisiae strains, strain wild type, stronger effect = lower value 0.785
inactive: S. cerevisiae deletion strains, locus YKL068W, stronger effect = lower value 0.944 | S. cerevisiae deletion strains, locus YKR026C, strain gcn3, stronger effect = lower value 0.969 | S. cerevisiae deletion strains, locus YKR091W, strain srl3, stronger effect = lower value 0.968 | S. cerevisiae deletion strains, locus YLL041C, strain sdh2, stronger effect = lower value 0.973 | S. cerevisiae deletion strains, locus YLR102C, strain apc9, stronger effect = lower value 0.951 | S. cerevisiae deletion strains, locus YLR370C, strain arc18, stronger effect = lower value 0.959 | S. cerevisiae deletion strains, locus YLR371W, strain rom2, stronger effect = lower value 0.925 | S. cerevisiae deletion strains, locus YLR384C, strain iki3, stronger effect = lower value 1.02 | S. cerevisiae deletion strains, locus YML016C, strain PPZ1, stronger effect = lower value 0.977 | S. cerevisiae deletion strains, locus YML124C, strain tub3, stronger effect = lower value 0.934 | S. cerevisiae deletion strains, locus YMR125W, strain sto1, stronger effect = lower value 0.938 | S. cerevisiae deletion strains, locus YMR129W, stronger effect = lower value 0.961 | S. cerevisiae deletion strains, locus YMR231W, strain pep5, stronger effect = lower value 0.963 | S. cerevisiae deletion strains, locus YNL183C, strain NPR1, stronger effect = lower value 0.838 | S. cerevisiae deletion strains, locus YNL209W, strain ssb2, stronger effect = lower value 0.934 | S. cerevisiae deletion strains, locus YNL248C, strain rpa49, stronger effect = lower value 0.915 | S. cerevisiae deletion strains, locus YNL322C, strain KRE1 (second series), stronger effect = lower value 0.907 | S. cerevisiae deletion strains, locus YNR049C, strain mso1, stronger effect = lower value 0.984 | S. cerevisiae deletion strains, locus YOL012C, strain htz1 1.54 | S. cerevisiae deletion strains, locus YOR001W, strain rrp6, stronger effect = lower value 0.893 | S. cerevisiae deletion strains, locus YOR061W, strain CKA2, stronger effect = lower value 0.965 | S. cerevisiae deletion strains, locus YOR069W, strain VPS5, stronger effect = lower value 0.968 | S. cerevisiae deletion strains, locus YOR080W, strain dia2, stronger effect = lower value 0.98 | S. cerevisiae deletion strains, locus YOR231W, strain MKK1, stronger effect = lower value 0.883 | S. cerevisiae deletion strains, locus YOR270C, strain vph1, stronger effect = lower value 1.01 | S. cerevisiae deletion strains, locus YPL256C, strain CLN2, stronger effect = lower value 0.878 | S. cerevisiae deletion strains, locus YPR141C, strain kar3, stronger effect = lower value 0.967
